# According to PubChem BioAssay (EPA / NIEHS):
# Several values for one entry are separate records, joined by “and”; a condition that tells them apart may be missing. Identical values can stand only once. Records with an inconclusive call do not appear. Activity calls are given as the source filed them. The calls were made as follows, unless noted: active = hit-call score of the fitted dose curve at least 0.9, where 1 is the maximum; inactive = score below 0.9.
# Assays:
# [1] = ACEA_ER_80hr: ACEA Biosciences xCELLigence Real-Time Cell Analysis on Estrogen Receptor Agonism for Proliferation (AID 2282667; active = hit-call score of the fitted dose curve at least 0.9, where 1 is the maximum); settings: T47D proliferation, impedance (xCELLigence), 80 h
# How it was run: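 T47D human breast cells were seeded on electrode plates, monitored overnight, then exposed continuously to compounds in eight-point 1:4 dilutions from 100 uM (max 0.5% DMSO). Impedance-based growth was read at 80 h, fitted upward relative to DMSO.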
# [2] = APR_HepG2_CellLoss_1hr: Apredica 1-hour HepG2 Assay for Cell Loss (AID 2282668); settings: high-content imaging;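 also: curves fitted both ways against DMSO so gain or loss of cells counts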
# How it was run: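 Cell number comes from high-content imaging of Hoechst-labelled nuclei in fixed HepG2 cells. Cells were exposed for 1 h to ten concentrations from 0.39 to 200 uM in 0.5% DMSO. Gain or loss was fitted against DMSO controls.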
# [3] = APR_HepG2_NuclearSize_1hr: Apredica 1-hour HepG2 Assay for Nuclear Size (AID 2282670); settings: high-content imaging, actives raise or lower the signal
# How it was run: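 Nuclear size measured by high-content imaging of Hoechst 33342 nuclear stain after formaldehyde fixation; human HepG2 line exposed 1 hr to compounds at 0.39–200 uM in 0.5% DMSO, with bidirectional curve fitting relative to DMSO.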
# [4] = APR_HepG2_MitoticArrest_1hr: Apredica 1-hour HepG2 Assay for Mitotic Arrest (AID 2282672); settings: high-content imaging, actives raise or lower the signal
# How it was run: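 Ten-point concentration series (0.39 to 200 uM, duplicates, 0.5% v/v DMSO) applied to human HepG2 liver cells for 1 hr. High-content imaging of phospho-histone H3 and Hoechst-stained nuclei after fixation and permeabilization; DMSO-normalised bidirectional fit.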
# [5] = APR_HepG2_P-H2AX_1hr: Apredica 1-hour HepG2 Assay for H2AX Phosphorylation (AID 2282673); settings: high-content imaging, actives raise or lower the signal
# How it was run: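 Phospho-H2A.x immunofluorescence (1:200, FITC secondary) plus Hoechst nuclear stain, quantified by high-content imaging in HepG2 after 1 hr compound exposure. Ten concentrations, 0.39 to 200 uM, in duplicate with 0.5% DMSO; fit both directions against DMSO.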
# [6] = APR_HepG2_MitoMembPot_1hr: Apredica 1-hour HepG2 Assay for Mitochondrial Membrane Potential (AID 2282675); settings: imaging, actives raise or lower the signal
# How it was run: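 Mitochondrial membrane potential read as MitoTracker Red CMXRos intensity by automated imaging of fixed HepG2 cells. Dye at 250 nM for 30 min pre-fixation; compounds 0.39 to 200 uM for 1 hour, duplicate wells, 0.5% DMSO.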
# [7] = APR_HepG2_NuclearSize_24hr: Apredica 24-hour HepG2 Assay for Nuclear Size (AID 2282907); settings: high-content imaging, actives raise or lower the signal
# How it was run: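 After fixation and permeabilization, 24-hr-treated HepG2 cells were stained with Hoechst 33342 and imaged on an ArrayScan (20x). Doses spanned 0.39–200 uM in duplicate. Nuclear diameter changes in either direction were fitted relative to 0.5% DMSO controls.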
# [8] = APR_HepG2_CellLoss_24hr: Apredica 24-hour HepG2 Assay for Cell Loss (AID 2282908); settings: high-content imaging;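 as to AC50: fit in both directions so a hit may be cell loss or gain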
# How it was run: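 Duplicate wells received compound at ten concentrations (0.39–200 uM; final DMSO 0.5% v/v). After fixation with formaldehyde, nuclei stained with Hoechst 33342 were imaged at 20x. Loss or gain of cell count was fitted relative to DMSO controls.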
# [9] = APR_HepG2_MicrotubuleCSK_24hr: Apredica 24-hour HepG2 Assay for Microtubule CSK Stabilty (AID 2282909); settings: HepG2 microtubule cytoskeleton imaging, actives raise or lower the signal
# How it was run: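 Microtubule stability is scored from tubulin immunofluorescence in fixed HepG2 cells imaged at 20x. Cells receive ten compound concentrations up to 200 uM for 24 h; taxol and DMSO serve as positive and negative controls.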
# [10] = APR_HepG2_MitoMembPot_24hr: Apredica 24-hour HepG2 Assay for Mitochondrial Membrane Potential (AID 2282911); settings: imaging, actives raise or lower the signal
# How it was run: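 HepG2 human liver cells were exposed 24 hr to compounds at 0.39–200 uM (final DMSO 0.5% v/v) in duplicate. MitoTracker Red CMXRos (250 nM, 30 min) was loaded before formaldehyde fixation; fluorescence was imaged by ArrayScan HCS and fitted bidirectionally versus DMSO.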
# [11] = APR_HepG2_MitoMass_24hr: Apredica 24-hour HepG2 Assay for Mitochondrial Mass (AID 2282912); settings: high-content imaging, actives raise or lower the signal
# How it was run: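 Readout: fluorescence of MitoTracker Red CMXRos (250 nM, added 30 min pre-fixation) in fixed HepG2 cells imaged by HCS. Exposure lasted 24 hr at 0.39–200 uM; increases and decreases were both fitted relative to DMSO.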
# [12] = APR_HepG2_CellCycleArrest_72hr: Apredica 72-hour HepG2 Assay for Cell Cycle Arrest (AID 2282914); settings: high-content imaging, actives raise or lower the signal
# How it was run: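 HepG2 cells were exposed to compounds at 0.39–200 uM (0.5% v/v DMSO final, duplicates) for 72 hr, fixed in 3.7% formaldehyde, permeabilized and stained with Hoechst 33342. Nuclear DNA content was quantified by high-content imaging; gain or loss of signal was fitted bidirectionally against DMSO.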
# [13] = APR_HepG2_CellLoss_72hr: Apredica 72-hour HepG2 Assay for Cell Loss (AID 2282915); settings: high-content imaging
# How it was run: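 HepG2 cells were exposed for 72 hr to compounds at 0.39–200 uM (ten concentrations, duplicate) in 0.5% v/v final DMSO. Nuclei were stained with Hoechst 33342 after 3.7% formaldehyde fixation, imaged at 20x, and counted; fits bidirectional versus DMSO.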
# [14] = APR_HepG2_CellCycleArrest_24hr: Apredica 24-hour HepG2 Assay for Cell Cycle Arrest (AID 2282905); settings: imaging, actives raise or lower the signal;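 also: cell cycle arrest scored as ratio of 2N to 4N nuclear DNA content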
# How it was run: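 Step one: dose HepG2 with test compounds, 0.39–200 uM, 0.5% DMSO, 24 hr. Step two: fix, permeabilize, stain nuclei with Hoechst 33342. Step three: image six fields per well at 20x, quantify DNA content, fit bidirectionally relative to DMSO.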
# [15] = APR_HepG2_MitoticArrest_24hr: Apredica 24-hour HepG2 Assay for Mitotic Arrest (AID 2282910); settings: high-content imaging, actives raise or lower the signal
# How it was run: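 Treatment lasted 24 hr in the human HepG2 line at 0.39–200 uM, solvent held at 0.5% DMSO. Fixed cells were stained with Hoechst 33342 and anti-phospho-histone H3, imaged at 20x, and analysed by gain- or loss-of-signal fitting against DMSO.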
# [16] = APR_HepG2_CellCycleArrest_1hr: Apredica 1-hour HepG2 Assay for Cell Cycle Arrest (AID 2282666); settings: high-content imaging, actives raise or lower the signal
# How it was run: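 Cell cycle arrest scored from nuclear DNA content (Hoechst 33342) using high-content imaging of fixed HepG2 cells after 1 h treatment across 0.39–200 uM, in duplicate. Gain or loss fitted relative to 0.5% DMSO.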
# [17] = APR_HepG2_p53Act_24hr: Apredica 24-hour HepG2 Assay for p53 Activation (AID 2282913); settings: high-content imaging, actives raise or lower the signal;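 also: p53 protein immunofluorescence averaged per cell in HepG2 with Hoechst nuclei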
# How it was run: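 HepG2 cells exposed 24 hr to compounds at 0.39–200 uM (10 concentrations, duplicate), final DMSO 0.5% v/v. After formaldehyde fixation and Triton permeabilization, p53 was immunolabeled (sheep anti-p53, Cy5 secondary) with Hoechst 33342 nuclear counterstain, then imaged by high-content fluorescence microscopy.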
# [18] = APR_HepG2_MicrotubuleCSK_1hr: Apredica 1-hour HepG2 Assay for Microtubule CSK Stabilty (AID 2282669); settings: HepG2 microtubule cytoskeleton imaging, actives raise or lower the signal
# How it was run: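 Alpha-tubulin immunofluorescence, imaged by automated high-content microscopy with Hoechst nuclear segmentation, measured cytoskeletal change after 1 h dosing of HepG2 at 0.39–200 uM in 0.5% DMSO. Activity fitted in both directions relative to DMSO.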
compound,measurement,setting,value
O=C(Nc1ccc([N+](=O)[O-])cc1Cl)c1cc(Cl)ccc1O,outcome,[1],inactive
same,outcome,[2],inactive
same,outcome,[3],inactive
same,outcome,[4],inactive
same,outcome,[5],inactive
same,AC50,[6],1.94 µM (active)
same,outcome,[7],inactive
same,AC50,[8],0.332 µM (active)
same,AC50,[9],0.672 µM (active)
same,outcome,[10],inactive
same,AC50,[11],2.63 µM (active)
same,AC50,[12],0.463 µM (active)
same,AC50,[13],0.331 µM (active)
CC1(C)C(C=C(Cl)Cl)C1C(=O)OCc1cccc(Oc2ccccc2)c1 (stereo not drawn),outcome,[1],inactive
same,outcome,[2],inactive
same,outcome,[3],inactive
same,outcome,[4],inactive
same,outcome,[5],inactive
same,outcome,[6],inactive
same,outcome,[14],inactive
same,outcome,[7],inactive
same,outcome,[8],inactive
same,outcome,[9],inactive
same,outcome,[15],inactive
same,AC50,[10],100 µM (active)
same,outcome,[11],inactive
same,AC50,[12],101 µM (active)
same,AC50,[13],62.3 µM (active)
N[C@@H](Cc1cc(I)c(Oc2ccc(O)c(I)c2)c(I)c1)C(=O)O,AC50,[1],40 µM (active) and 25 µM (active)
same,outcome,[14],inactive
same,outcome,[7],inactive
same,outcome,[8],inactive
same,outcome,[9],inactive
same,outcome,[10],inactive
same,outcome,[11],inactive
same,outcome,[12],inactive
same,outcome,[13],inactive
O=C(O)c1ccccc1,outcome,[1],inactive
same,outcome,[7],inactive
same,outcome,[8],inactive
same,outcome,[9],inactive
same,outcome,[15],inactive
same,outcome,[10],inactive
same,outcome,[11],inactive
same,outcome,[12],inactive
same,outcome,[13],inactive
c1ccc(Nc2ccccc2)cc1,outcome,[16],inactive
same,outcome,[2],inactive
same,outcome,[3],inactive
same,outcome,[4],inactive
same,outcome,[5],inactive
same,outcome,[6],inactive
same,outcome,[7],inactive
same,outcome,[8],inactive
same,outcome,[9],inactive
same,outcome,[10],inactive
same,outcome,[11],inactive
same,outcome,[12],inactive
same,outcome,[13],inactive
CN(C)C(=O)Nc1ccc(Cl)c(Cl)c1,outcome,[16],inactive
same,outcome,[2],inactive
same,outcome,[3],inactive
same,outcome,[4],inactive
same,outcome,[5],inactive
same,outcome,[6],inactive
same,outcome,[14],inactive
same,outcome,[7],inactive
same,outcome,[8],inactive
same,outcome,[9],inactive
same,outcome,[15],inactive
same,outcome,[10],inactive
same,outcome,[11],inactive
same,outcome,[17],inactive
same,outcome,[12],inactive
same,outcome,[13],inactive
COC(=O)c1cccc(C)c1S(=O)(=O)NC(=O)Nc1nc(OCC(F)(F)F)nc(N(C)C)n1,outcome,[16],inactive
same,outcome,[2],inactive
same,outcome,[3],inactive
same,outcome,[4],inactive
same,outcome,[5],inactive
same,outcome,[6],inactive
same,outcome,[7],inactive
same,outcome,[8],inactive
same,outcome,[9],inactive
same,outcome,[15],inactive
same,outcome,[10],inactive
same,outcome,[11],inactive
same,outcome,[12],inactive
same,outcome,[13],inactive
CCCOC(=O)c1ccc(C(=O)OCCC)nc1,outcome,[1],inactive
same,outcome,[2],inactive
same,outcome,[18],inactive
same,outcome,[3],inactive
same,outcome,[4],inactive
same,outcome,[5],inactive
same,outcome,[6],inactive
same,outcome,[7],inactive
same,outcome,[8],inactive
same,outcome,[9],inactive
same,outcome,[10],inactive
same,outcome,[11],inactive
same,outcome,[12],inactive
same,outcome,[13],inactive
